# Source: the supplement of paper PMC4022240
# ± gives the standard deviation.
# T1: HaloTag-ATRX ADD domain (163-292)
# T1 chain: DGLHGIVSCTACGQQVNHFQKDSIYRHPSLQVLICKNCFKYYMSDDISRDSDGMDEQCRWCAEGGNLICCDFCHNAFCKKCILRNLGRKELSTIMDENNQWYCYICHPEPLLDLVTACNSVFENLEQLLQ
# Key:
# Test in all cases: peptide microarray binding signal (635 nm), min-max normalized on array (fraction of array maximum); higher = stronger binding
# Conditions in all cases: peptide region: H3 1-13
# [1] = molecular target: T1, HaloTag-ATRX ADD domain (163-292)
# Experimental: (§1)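 Histone 13-mer peptides were synthesized as cellulose conjugates with a C-terminal 20-atom PEG linker and printed in triplicate on nitrocellulose. The sequence given is the unmodified backbone; PTMs (Kme1/2/3, Kac, Sph/Tph, Rme/Rme2a/Rme2s, Rcit) are listed in the label and the 'peptide modifications' condition. Slides were probed at 4 °C for 1 h with biotin-labelled (HQ)5-HaloTag reader fusions (ATRX-ADD, ING2-PHD) then streptavidin-Alexa647, or with rabbit histone antibodies then anti-rabbit Alexa647. The mean 635 nm signal of the triplicate spots was scaled 0-1 between the lowest and highest values on each array.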
# [2] = molecular target: HaloTag-ING2 PHD (mouse Ing2 200-280)
# Experimental: as §1
# [3] = molecular target: anti-H3K4me3 antibody ab8580
# Experimental: as §1
# [4] = molecular target: anti-H3K9me3 antibody ab8898
# Experimental: as §1
# [5] = peptide modifications: H3R2cit H3K9me3, binder concentration: 1:2,000 dilution
# [6] = peptide modifications: H3R2cit H3K9me3, binder concentration: 1:10,000 dilution
# [7] = peptide modifications: H3R2cit H3K9me1, binder concentration: 1:2,000 dilution
# [8] = peptide modifications: H3R2cit H3K9me1, binder concentration: 1:10,000 dilution
# [9] = peptide modifications: H3R2cit H3T3ph, binder concentration: 1:2,000 dilution
# [10] = peptide modifications: H3R2cit H3T3ph, binder concentration: 1:10,000 dilution
# [11] = peptide modifications: H3R2cit H3K4me2, binder concentration: 1:2,000 dilution
# [12] = peptide modifications: H3R2cit H3K4me2, binder concentration: 1:10,000 dilution
# [13] = peptide modifications: H3R2me1 H3K4me3, binder concentration: 1:2,000 dilution
# [14] = peptide modifications: H3R2me1 H3K4me3, binder concentration: 1:10,000 dilution
binder,measurement,setting,value
ARTKQTARKSTGG [H3 1-13 A Rcit T K Q T A R Kme3 S T G G],peptide microarray binding signal,"[1]; peptide modifications: H3R2cit H3K9me3, binder concentration: 50 nM",0.435 ± 0.044
same,peptide microarray binding signal,"[1]; peptide modifications: H3R2cit H3K9me3, binder concentration: 500 nM",0.525 ± 0.024
same,peptide microarray binding signal,"[2]; peptide modifications: H3R2cit H3K9me3, binder concentration: 10 nM",0.0492 ± 0.0064
same,peptide microarray binding signal,"[2]; peptide modifications: H3R2cit H3K9me3, binder concentration: 100 nM",0.0792 ± 0.014
same,peptide microarray binding signal,[3]; [5],0.137 ± 0.007
same,peptide microarray binding signal,[3]; [6],0.0635 ± 0.0071
same,peptide microarray binding signal,[4]; [5],0.676 ± 0.04
same,peptide microarray binding signal,[4]; [6],0.408 ± 0.044
ARTKQTARKSTGG [H3 1-13 A Rcit T K Q T A R Kme S T G G],peptide microarray binding signal,"[1]; peptide modifications: H3R2cit H3K9me1, binder concentration: 50 nM",0.0233 ± 0.0034
same,peptide microarray binding signal,"[1]; peptide modifications: H3R2cit H3K9me1, binder concentration: 500 nM",0.0804 ± 0.019
same,peptide microarray binding signal,"[2]; peptide modifications: H3R2cit H3K9me1, binder concentration: 10 nM",0.0313 ± 0.0068
same,peptide microarray binding signal,"[2]; peptide modifications: H3R2cit H3K9me1, binder concentration: 100 nM",0.0512 ± 0.0034
same,peptide microarray binding signal,[3]; [7],0.00831 ± 0.0015
same,peptide microarray binding signal,[3]; [8],0.0097 ± 0.00085
same,peptide microarray binding signal,[4]; [7],0.0064 ± 0.00042
same,peptide microarray binding signal,[4]; [8],0.00375 ± 0.00014
ARTKQTARKSTGG [H3 1-13 A Rcit Tph K Q T A R K S T G G],peptide microarray binding signal,"[1]; peptide modifications: H3R2cit H3T3ph, binder concentration: 50 nM",0.00364 ± 0.00018
same,peptide microarray binding signal,"[1]; peptide modifications: H3R2cit H3T3ph, binder concentration: 500 nM",0.0133 ± 0.0009
same,peptide microarray binding signal,"[2]; peptide modifications: H3R2cit H3T3ph, binder concentration: 10 nM",0.00125 ± 3.1e-05
same,peptide microarray binding signal,"[2]; peptide modifications: H3R2cit H3T3ph, binder concentration: 100 nM",0.0167 ± 0.011
same,peptide microarray binding signal,[3]; [9],0.00283 ± 0.00066
same,peptide microarray binding signal,[3]; [10],0.00126 ± 8.7e-05
same,peptide microarray binding signal,[4]; [9],0.000846 ± 7.1e-05
same,peptide microarray binding signal,[4]; [10],0.000807 ± 2.9e-05
ARTKQTARKSTGG [H3 1-13 A Rcit T Kme2 Q T A R K S T G G],peptide microarray binding signal,"[1]; peptide modifications: H3R2cit H3K4me2, binder concentration: 50 nM",0.00959 ± 0.00044
same,peptide microarray binding signal,"[1]; peptide modifications: H3R2cit H3K4me2, binder concentration: 500 nM",0.0222 ± 0.0016
same,peptide microarray binding signal,"[2]; peptide modifications: H3R2cit H3K4me2, binder concentration: 10 nM",0.0839 ± 0.0012
same,peptide microarray binding signal,"[2]; peptide modifications: H3R2cit H3K4me2, binder concentration: 100 nM",0.149 ± 0.043
same,peptide microarray binding signal,[3]; [11],0.126 ± 0.023
same,peptide microarray binding signal,[3]; [12],0.128 ± 0.017
same,peptide microarray binding signal,[4]; [11],0.00533 ± 0.00032
same,peptide microarray binding signal,[4]; [12],0.00352 ± 0.00019
ARTKQTARKSTGG [H3 1-13 A Rme T Kme3 Q T A R K S T G G],peptide microarray binding signal,"[1]; peptide modifications: H3R2me1 H3K4me3, binder concentration: 50 nM",0.00765 ± 0.00016
same,peptide microarray binding signal,"[1]; peptide modifications: H3R2me1 H3K4me3, binder concentration: 500 nM",0.0187 ± 0.00094
same,peptide microarray binding signal,"[2]; peptide modifications: H3R2me1 H3K4me3, binder concentration: 10 nM",0.267 ± 0.048
same,peptide microarray binding signal,"[2]; peptide modifications: H3R2me1 H3K4me3, binder concentration: 100 nM",0.215 ± 0.13
same,peptide microarray binding signal,[3]; [13],0.449 ± 0.19
same,peptide microarray binding signal,[3]; [14],0.243 ± 0.053
same,peptide microarray binding signal,[4]; [13],0.106 ± 0.018
same,peptide microarray binding signal,[4]; [14],0.0312 ± 0.0012
